Columns and labels:
Assay in all cases: DAPPL (digital affinity profiling via proximity ligation, sequencing); 10 mM Tris-HCl pH 7.5, 50 mM NaCl, 1 mM DTT, 4% glycerol, room temperature, 30 min; GST-TFs on glutathione beads, 16-mer random dsDNA library, 0.1% formaldehyde crosslink after washing; high values mean tight binding
FLI1 = biological target: T1, FLI1 (Homo sapiens, UniProt Q01543 1-452); settings: protein: recombinant; tags: N-terminal GST; dsDNA, one strand shown
T1 sequence: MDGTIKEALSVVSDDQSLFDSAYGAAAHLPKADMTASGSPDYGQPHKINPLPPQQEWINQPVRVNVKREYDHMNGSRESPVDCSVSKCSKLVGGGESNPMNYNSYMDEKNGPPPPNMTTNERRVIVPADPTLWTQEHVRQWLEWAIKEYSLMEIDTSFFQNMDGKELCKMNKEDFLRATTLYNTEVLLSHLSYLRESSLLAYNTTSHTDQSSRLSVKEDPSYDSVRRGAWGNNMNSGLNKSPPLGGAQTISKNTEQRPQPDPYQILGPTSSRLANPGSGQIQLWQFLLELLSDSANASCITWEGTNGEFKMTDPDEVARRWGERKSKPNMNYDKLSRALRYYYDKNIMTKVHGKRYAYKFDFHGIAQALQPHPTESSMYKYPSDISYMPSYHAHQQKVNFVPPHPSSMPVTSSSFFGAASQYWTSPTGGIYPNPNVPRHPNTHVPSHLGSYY
Procedure, shortened: (§1)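 In yeast, human transcription factors were expressed with a GST fusion, then pulled down on glutathione beads and given DNA barcodes. Pooled with a tag-only sample, they were exposed to 200 nmole of a 16-mer random double-stranded DNA library (Tris/NaCl/DTT/glycerol buffer, room temperature, 30 min), washed, crosslinked with 0.1% formaldehyde, proximity-ligated using BsaI/T4 ligase for 1 h at 37 °C, PCR-amplified and read on an Illumina NextSeq500. Each hexamer's frequency of reads for a factor, divided by the matching frequency for the tag-only sample, gives the binding signal.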

ELK1 = biological target: T2, ELK1 (Homo sapiens, UniProt P19419 1-428); settings: protein: recombinant; tags: N-terminal GST; dsDNA, one strand shown
T2 sequence: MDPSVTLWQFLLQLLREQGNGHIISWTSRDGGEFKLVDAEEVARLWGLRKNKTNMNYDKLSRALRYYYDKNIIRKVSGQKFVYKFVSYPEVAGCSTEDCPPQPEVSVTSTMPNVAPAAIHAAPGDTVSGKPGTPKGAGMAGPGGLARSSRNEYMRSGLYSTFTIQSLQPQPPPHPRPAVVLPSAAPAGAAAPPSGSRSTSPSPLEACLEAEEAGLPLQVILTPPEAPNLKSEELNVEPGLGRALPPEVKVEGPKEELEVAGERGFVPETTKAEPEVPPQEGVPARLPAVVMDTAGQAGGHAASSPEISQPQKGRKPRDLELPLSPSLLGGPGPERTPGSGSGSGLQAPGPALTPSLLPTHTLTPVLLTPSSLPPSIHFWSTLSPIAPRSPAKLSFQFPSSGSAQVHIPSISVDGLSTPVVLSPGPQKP
Procedure, shortened: as §1

GABPA = biological target: T3, GABPA (Homo sapiens, UniProt Q06546 1-454); settings: protein: recombinant; tags: N-terminal GST; dsDNA, one strand shown
T3 sequence: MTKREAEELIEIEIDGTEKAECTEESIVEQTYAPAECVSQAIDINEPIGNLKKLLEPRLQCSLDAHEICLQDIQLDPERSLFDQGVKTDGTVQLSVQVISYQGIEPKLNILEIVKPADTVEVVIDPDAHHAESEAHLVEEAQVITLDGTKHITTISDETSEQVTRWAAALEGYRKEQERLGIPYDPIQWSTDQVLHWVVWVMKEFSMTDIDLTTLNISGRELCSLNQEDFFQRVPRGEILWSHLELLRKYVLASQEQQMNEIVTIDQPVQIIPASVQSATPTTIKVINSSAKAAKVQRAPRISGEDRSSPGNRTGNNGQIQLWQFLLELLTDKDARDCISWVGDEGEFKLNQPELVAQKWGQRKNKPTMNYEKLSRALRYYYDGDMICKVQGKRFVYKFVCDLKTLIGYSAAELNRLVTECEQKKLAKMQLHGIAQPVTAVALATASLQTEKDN
Procedure, shortened: as §1

ERG = biological target: T4, ERG (Homo sapiens, UniProt P11308 1-479); settings: protein: recombinant; tags: N-terminal GST; dsDNA, one strand shown
T4 sequence: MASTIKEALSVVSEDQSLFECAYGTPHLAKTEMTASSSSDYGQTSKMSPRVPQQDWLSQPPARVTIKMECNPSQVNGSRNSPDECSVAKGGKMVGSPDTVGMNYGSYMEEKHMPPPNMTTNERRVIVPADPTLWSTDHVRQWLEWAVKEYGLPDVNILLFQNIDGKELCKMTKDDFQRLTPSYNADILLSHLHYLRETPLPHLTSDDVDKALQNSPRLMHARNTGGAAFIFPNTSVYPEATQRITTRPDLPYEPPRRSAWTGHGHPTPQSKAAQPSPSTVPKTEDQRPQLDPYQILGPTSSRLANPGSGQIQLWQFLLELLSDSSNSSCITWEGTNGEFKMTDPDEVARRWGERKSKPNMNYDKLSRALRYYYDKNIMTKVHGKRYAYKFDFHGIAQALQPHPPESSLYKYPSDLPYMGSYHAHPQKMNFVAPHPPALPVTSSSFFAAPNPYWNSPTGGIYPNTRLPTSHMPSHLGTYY
Procedure, shortened: as §1

ELF1 = ELF1 (Homo sapiens, UniProt P32519 1-619); settings: protein: recombinant; tags: N-terminal GST; dsDNA, one strand shown
Sequence of ELF1 (P32519 whole entry): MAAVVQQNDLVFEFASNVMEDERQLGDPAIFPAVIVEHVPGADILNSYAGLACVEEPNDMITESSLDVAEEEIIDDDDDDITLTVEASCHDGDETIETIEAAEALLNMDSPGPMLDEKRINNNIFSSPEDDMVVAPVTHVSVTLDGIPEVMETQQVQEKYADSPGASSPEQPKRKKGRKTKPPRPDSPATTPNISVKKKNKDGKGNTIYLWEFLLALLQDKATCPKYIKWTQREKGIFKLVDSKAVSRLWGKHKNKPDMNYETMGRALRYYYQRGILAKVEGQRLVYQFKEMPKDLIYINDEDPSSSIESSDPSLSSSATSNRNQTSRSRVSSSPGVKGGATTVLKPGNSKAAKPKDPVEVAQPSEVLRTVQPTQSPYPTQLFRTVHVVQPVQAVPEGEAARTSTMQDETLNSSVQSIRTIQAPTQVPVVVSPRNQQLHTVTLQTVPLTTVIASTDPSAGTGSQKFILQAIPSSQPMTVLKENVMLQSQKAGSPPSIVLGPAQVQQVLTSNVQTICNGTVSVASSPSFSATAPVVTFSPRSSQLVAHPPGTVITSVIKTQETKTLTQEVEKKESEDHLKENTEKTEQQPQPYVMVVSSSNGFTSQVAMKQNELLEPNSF
Procedure, shortened: as §1

EHF = biological target: T5, EHF (Homo sapiens, UniProt Q9NZC4 1-300); settings: protein: recombinant; tags: N-terminal GST; dsDNA, one strand shown
T5 sequence: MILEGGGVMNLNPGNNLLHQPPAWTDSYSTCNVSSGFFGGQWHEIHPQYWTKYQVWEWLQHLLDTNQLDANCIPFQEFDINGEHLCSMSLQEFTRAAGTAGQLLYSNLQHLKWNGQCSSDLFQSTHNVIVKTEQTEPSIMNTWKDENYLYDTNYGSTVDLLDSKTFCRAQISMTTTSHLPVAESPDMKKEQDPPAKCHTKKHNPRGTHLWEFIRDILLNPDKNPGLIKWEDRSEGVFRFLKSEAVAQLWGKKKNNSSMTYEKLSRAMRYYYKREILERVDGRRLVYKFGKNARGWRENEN
Procedure, shortened: as §1

SPI1 = SPI1 (Homo sapiens, UniProt P17947 1-270); settings: protein: recombinant; tags: N-terminal GST; dsDNA, one strand shown
Procedure, shortened: as §1

SPIB = SPIB (Homo sapiens, UniProt Q01892 1-262); settings: protein: recombinant; tags: N-terminal GST; dsDNA, one strand shown
Sequence of SPIB (Q01892 whole entry): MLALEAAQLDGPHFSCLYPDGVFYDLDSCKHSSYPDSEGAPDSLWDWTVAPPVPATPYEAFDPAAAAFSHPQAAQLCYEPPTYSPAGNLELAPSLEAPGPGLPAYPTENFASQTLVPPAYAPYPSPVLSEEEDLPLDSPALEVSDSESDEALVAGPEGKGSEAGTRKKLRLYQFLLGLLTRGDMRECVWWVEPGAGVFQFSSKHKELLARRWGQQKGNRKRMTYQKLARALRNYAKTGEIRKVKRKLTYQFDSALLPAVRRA
Procedure, shortened: as §1

ELK3 = biological target: T6, ELK3 (Homo sapiens, UniProt P41970 1-407); settings: protein: recombinant; tags: N-terminal GST; dsDNA, one strand shown
T6 sequence: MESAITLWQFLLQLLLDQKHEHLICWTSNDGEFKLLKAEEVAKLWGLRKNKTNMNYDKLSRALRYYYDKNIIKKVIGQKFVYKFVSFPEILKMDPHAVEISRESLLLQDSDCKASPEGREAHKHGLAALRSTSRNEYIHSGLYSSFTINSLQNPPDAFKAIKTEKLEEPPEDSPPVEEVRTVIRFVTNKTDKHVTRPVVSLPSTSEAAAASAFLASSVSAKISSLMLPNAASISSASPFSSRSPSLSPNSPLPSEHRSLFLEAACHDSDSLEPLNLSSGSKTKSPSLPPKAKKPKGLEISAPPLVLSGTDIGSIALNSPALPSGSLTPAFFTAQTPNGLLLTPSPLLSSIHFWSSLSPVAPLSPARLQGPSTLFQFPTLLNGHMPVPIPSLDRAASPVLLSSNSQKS
Procedure, shortened: as §1

FEV = biological target: T7, FEV (Homo sapiens, UniProt Q99581 1-238); settings: protein: recombinant; tags: N-terminal GST; dsDNA, one strand shown
T7 sequence: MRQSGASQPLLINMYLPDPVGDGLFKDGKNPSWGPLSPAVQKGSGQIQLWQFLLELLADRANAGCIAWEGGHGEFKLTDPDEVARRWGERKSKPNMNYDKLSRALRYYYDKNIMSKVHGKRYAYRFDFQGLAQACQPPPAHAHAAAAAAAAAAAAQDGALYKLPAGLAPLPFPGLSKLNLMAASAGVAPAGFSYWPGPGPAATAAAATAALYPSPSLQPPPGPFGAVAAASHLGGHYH
Procedure, shortened: as §1

ETV5 = ETV5 (Homo sapiens, UniProt P41161 1-510); settings: protein: recombinant; tags: N-terminal GST; dsDNA, one strand shown
Sequence of ETV5 (P41161 whole entry): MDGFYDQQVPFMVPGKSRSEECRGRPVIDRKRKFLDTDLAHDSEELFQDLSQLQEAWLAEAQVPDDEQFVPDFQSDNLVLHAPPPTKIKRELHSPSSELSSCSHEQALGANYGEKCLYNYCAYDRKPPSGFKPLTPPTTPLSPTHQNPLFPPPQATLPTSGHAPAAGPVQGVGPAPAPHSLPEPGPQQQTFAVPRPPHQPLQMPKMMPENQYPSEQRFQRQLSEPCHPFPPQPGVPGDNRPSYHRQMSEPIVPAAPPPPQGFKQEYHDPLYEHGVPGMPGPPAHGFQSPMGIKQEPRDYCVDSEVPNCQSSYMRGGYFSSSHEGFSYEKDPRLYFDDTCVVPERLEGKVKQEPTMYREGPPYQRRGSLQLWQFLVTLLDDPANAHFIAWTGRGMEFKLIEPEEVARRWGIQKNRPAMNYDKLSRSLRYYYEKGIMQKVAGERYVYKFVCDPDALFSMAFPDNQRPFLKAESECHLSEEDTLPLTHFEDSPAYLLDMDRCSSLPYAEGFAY
Procedure, shortened: as §1

HSF1 = HSF1 (Homo sapiens, UniProt Q00613 1-529); settings: protein: recombinant; tags: N-terminal GST; chain copies: 3; dsDNA, one strand shown
Sequence of HSF1 (Q00613 whole entry): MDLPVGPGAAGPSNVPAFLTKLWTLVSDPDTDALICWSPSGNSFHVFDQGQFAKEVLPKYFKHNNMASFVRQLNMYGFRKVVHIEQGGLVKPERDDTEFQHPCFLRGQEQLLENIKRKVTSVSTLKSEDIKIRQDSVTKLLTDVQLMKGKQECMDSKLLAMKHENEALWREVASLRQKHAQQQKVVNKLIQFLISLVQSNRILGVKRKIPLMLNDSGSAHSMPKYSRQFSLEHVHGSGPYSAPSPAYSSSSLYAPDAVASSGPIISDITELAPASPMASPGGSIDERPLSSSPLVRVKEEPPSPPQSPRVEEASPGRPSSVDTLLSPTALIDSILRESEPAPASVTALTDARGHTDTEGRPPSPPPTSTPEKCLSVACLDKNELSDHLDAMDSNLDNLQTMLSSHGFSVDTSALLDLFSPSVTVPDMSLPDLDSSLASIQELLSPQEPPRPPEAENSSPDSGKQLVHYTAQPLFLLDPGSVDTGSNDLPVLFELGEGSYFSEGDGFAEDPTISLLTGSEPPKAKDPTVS
Procedure, shortened: as §1

SPIC = biological target: T8, SPIC (Homo sapiens, UniProt Q8N5J4 1-248); settings: protein: recombinant; tags: N-terminal GST; dsDNA, one strand shown
T8 sequence: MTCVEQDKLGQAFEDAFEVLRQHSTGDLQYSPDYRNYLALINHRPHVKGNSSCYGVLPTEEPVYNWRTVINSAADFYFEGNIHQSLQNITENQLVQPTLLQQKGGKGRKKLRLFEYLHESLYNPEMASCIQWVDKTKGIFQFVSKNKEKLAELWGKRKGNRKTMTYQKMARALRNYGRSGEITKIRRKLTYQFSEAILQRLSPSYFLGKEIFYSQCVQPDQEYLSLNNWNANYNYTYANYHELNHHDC
Procedure, shortened: as §1

ELF4 = ELF4 (Homo sapiens, UniProt Q99607 1-663); settings: protein: recombinant; tags: N-terminal GST; dsDNA, one strand shown
Sequence of ELF4 (Q99607 whole entry): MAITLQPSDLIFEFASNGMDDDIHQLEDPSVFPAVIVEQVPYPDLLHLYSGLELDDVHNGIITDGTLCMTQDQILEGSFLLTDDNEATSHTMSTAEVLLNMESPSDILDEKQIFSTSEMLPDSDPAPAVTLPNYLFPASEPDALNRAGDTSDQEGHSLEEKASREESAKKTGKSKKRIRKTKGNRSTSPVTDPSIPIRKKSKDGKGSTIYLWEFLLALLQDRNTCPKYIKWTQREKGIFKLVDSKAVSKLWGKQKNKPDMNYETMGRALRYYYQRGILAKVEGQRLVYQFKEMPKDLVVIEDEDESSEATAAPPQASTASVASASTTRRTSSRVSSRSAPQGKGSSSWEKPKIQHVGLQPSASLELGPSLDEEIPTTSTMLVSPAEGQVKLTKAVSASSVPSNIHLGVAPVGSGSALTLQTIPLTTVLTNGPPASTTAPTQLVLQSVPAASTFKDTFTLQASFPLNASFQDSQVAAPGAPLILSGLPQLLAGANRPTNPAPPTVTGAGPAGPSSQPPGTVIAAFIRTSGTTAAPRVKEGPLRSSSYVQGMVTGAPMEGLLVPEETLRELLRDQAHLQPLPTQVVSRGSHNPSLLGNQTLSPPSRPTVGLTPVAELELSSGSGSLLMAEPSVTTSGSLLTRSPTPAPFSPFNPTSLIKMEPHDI
Procedure, shortened: as §1

ELK4 = biological target: T9, ELK4 (Homo sapiens, UniProt P28324-2 1-405); settings: protein: recombinant; tags: N-terminal GST; dsDNA, one strand shown
T9 sequence: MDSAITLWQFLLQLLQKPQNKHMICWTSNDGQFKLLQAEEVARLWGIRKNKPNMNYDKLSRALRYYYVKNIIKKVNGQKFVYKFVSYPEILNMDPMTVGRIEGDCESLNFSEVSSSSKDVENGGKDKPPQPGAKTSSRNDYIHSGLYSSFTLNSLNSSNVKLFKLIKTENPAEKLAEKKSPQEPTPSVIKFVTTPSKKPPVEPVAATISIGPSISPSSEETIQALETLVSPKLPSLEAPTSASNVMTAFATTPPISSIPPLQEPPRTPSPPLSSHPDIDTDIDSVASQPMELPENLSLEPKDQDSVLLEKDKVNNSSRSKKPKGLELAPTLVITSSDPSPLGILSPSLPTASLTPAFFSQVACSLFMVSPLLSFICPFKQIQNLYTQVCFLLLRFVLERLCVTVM
Procedure, shortened: as §1

ETV2 = biological target: T10, ETV2 (Homo sapiens, UniProt O00321 1-342); settings: protein: recombinant; tags: N-terminal GST; dsDNA, one strand shown
T10 sequence: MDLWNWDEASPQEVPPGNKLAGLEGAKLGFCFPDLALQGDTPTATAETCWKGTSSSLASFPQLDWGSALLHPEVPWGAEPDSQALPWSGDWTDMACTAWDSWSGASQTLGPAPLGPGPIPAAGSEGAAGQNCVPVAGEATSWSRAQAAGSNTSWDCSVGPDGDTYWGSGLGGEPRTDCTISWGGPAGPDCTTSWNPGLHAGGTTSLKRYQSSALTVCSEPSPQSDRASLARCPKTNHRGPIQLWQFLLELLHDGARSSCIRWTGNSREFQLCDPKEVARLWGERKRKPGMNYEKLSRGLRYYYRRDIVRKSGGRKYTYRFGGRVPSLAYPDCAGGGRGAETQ
Procedure, shortened: as §1

ELF3 = biological target: T11, ELF3 (Homo sapiens, UniProt P78545 1-371); settings: protein: recombinant; tags: N-terminal GST; dsDNA, one strand shown
T11 sequence: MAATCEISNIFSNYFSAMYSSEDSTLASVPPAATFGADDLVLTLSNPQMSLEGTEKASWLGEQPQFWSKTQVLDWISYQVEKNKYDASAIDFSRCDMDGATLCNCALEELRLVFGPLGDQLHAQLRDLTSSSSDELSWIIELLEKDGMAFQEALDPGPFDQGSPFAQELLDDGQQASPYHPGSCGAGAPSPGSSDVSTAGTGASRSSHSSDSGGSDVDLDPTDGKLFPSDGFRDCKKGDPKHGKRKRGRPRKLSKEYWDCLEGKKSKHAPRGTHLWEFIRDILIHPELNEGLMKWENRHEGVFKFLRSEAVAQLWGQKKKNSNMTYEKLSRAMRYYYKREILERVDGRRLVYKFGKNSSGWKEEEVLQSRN
Procedure, shortened: as §1

CRX = CRX (Homo sapiens, UniProt O43186 1-299); settings: protein: recombinant; tags: N-terminal GST; dsDNA, one strand shown
Sequence of CRX (O43186 whole entry): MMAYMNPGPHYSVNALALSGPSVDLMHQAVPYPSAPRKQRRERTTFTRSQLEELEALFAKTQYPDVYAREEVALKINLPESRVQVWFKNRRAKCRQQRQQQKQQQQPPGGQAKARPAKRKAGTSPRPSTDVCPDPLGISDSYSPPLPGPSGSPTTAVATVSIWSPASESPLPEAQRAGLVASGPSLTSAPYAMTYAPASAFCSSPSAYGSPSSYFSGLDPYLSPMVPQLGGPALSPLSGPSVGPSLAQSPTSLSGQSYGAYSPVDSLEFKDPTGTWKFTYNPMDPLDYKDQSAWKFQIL
Procedure, shortened: as §1

ETV1 = ETV1 (Homo sapiens, UniProt P50549 1-477); settings: protein: recombinant; tags: N-terminal GST; dsDNA, one strand shown
Sequence of ETV1 (P50549 whole entry): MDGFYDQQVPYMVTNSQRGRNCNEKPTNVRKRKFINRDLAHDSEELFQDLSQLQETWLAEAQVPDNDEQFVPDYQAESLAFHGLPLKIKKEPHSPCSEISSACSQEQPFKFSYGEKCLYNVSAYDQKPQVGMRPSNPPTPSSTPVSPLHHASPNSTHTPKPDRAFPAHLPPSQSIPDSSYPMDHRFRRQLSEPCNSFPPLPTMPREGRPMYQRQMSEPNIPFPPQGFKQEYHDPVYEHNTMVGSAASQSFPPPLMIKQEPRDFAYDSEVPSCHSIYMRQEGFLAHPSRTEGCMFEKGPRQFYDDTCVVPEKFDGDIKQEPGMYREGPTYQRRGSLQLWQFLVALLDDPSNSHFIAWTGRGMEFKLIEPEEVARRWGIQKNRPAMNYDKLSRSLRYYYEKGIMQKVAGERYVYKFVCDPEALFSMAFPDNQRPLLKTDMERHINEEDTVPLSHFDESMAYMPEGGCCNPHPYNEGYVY
Procedure, shortened: as §1

For TGGCTT, the binding signal (FLI1) was 1.27 fold enrichment (6-mer frequency, TF over GST control), the binding signal (ELK1) was 1.21 fold enrichment (6-mer frequency, TF over GST control) and the binding signal (GABPA) was 1.33 fold enrichment (6-mer frequency, TF over GST control). The binding signal (ERG) was 1.31 fold enrichment (6-mer frequency, TF over GST control), the binding signal (ELF1) was 1.28 fold enrichment (6-mer frequency, TF over GST control) and the binding signal (EHF) was 1.26 fold enrichment (6-mer frequency, TF over GST control). For the same sequence, the binding signal (SPI1) was 1.24 fold enrichment (6-mer frequency, TF over GST control), the binding signal (SPIB) was 1.26 fold enrichment (6-mer frequency, TF over GST control) and the binding signal (ELK3) was 1.23 fold enrichment (6-mer frequency, TF over GST control). For the same sequence, the binding signal (FEV) was 1.34 fold enrichment (6-mer frequency, TF over GST control), the binding signal (ETV5) was 1.19 fold enrichment (6-mer frequency, TF over GST control) and the binding signal (HSF1) was 1.38 fold enrichment (6-mer frequency, TF over GST control). The binding signal (SPIC) was 1.34 fold enrichment (6-mer frequency, TF over GST control), the binding signal (ELF4) was 1.28 fold enrichment (6-mer frequency, TF over GST control) and the binding signal (ELK4) was 1.23 fold enrichment (6-mer frequency, TF over GST control). The binding signal (ETV2) was 1.3 fold enrichment (6-mer frequency, TF over GST control), the binding signal (ELF3) was 1.32 fold enrichment (6-mer frequency, TF over GST control) and the binding signal (CRX) was 1.75 fold enrichment (6-mer frequency, TF over GST control). For the same sequence, the binding signal (ETV1) was 1.1 fold enrichment (6-mer frequency, TF over GST control).
